The source of these data is PubChem BioAssay (NCI).

About 83,000 compounds went through this panel and 20% of them were active in at least one assay; those are over-represented in the sample as a whole.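 Values shown are percent growth following 48 h exposure of cells in 96-well plates to a single concentration of compound; below 10 was considered active.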 Active and inactive are the calls of the source.

One assay deals with HCC-2998 colon. As to the kind of experiment: NCI-60 one-dose screen, 48 h (100 = growth as untreated, 0 = no growth, -100 = all killed). The conditions noted are these: 10 µM unless noted.
Take `CC1=C(C(=O)OC(C)C)C(c2ccc(O)cc2)NC(=O)N1` (stereo unspecified): the growth is 111% (inactive).

For the compound `Cc1nn(-c2ccccc2)c2nc(C)n(CC(=O)N/N=C/c3ccccc3O)c(=O)c12`, the growth is 27.4% (inactive).

As to `O=CNc1cccc(-n2cnc3cc(-c4ccc(O)cc4)ccc32)c1`, the growth was 43.5% (inactive).

In the next assay the test system is KM12 colon. The description is as above. The note with it: 10 µM unless noted.
Regarding `COc1cc(CNC(=O)C[C@H](C)CCC=C(C)C)ccc1OCc1cn(-c2ccc(Br)cc2)nn1`, the growth was 94.6% (inactive).

As for `Cc1cccc(C)c1Nc1nnc(-c2c[nH]c3ccccc23)o1`, the growth was 102% (inactive).

`COc1cc(CNC(=O)C[C@H](C)CCC=C(C)C)ccc1OCc1cn(-c2ccc(Cl)c(Cl)c2)nn1`: the growth was 82.7% (inactive).

With `Cc1ccc(C(C)C)cc1Oc1cccc(-c2c(-c3ccc(C(F)(F)F)cc3)ncn2C2CCNCC2)n1`, the growth is -79.5% (active).

As to `COc1cc(CNC(=O)C[C@H](C)CCC=C(C)C)ccc1OCc1cn(-c2cccc(C(F)(F)F)c2)nn1`, the growth is 85% (inactive).

For `Cc1ccc(Nc2nnc(-c3c[nH]c4ccccc34)o2)c(C)c1`, the growth was 7.83% (active).

Turning to `CC1=C(C)C(=O)C(N2CCSCC2)=CC1=O`, the growth is 105% (inactive).

With `COc1ccc(C(=O)c2cc(C(C)=O)c3c(C)cc(C)cn23)cc1`, the growth is 71.2% (inactive).

Consider `O=C(c1ccc(O)cc1)C1[C@H](c2ccccc2Br)[C@@H](c2ccccc2)NC12C(=O)Nc1ccccc12` (stereo partly specified), for which the growth is 15.4% (inactive).

In the case of `C=CCSc1nnc(-c2ccc(-c3nc4ccccc4[nH]3)cc2)o1`, the growth was 82% (inactive).

Turning to `COc1cc(/C=C/C(=O)c2cnn(-c3cc(=O)[nH]c4ccc(C)cc34)c2C)cc(OC)c1OC`, the growth is -41.8% (active).

Regarding `COc1cc(-c2ccc3ncnc(N4CCc5ccc(Cl)cc54)c3c2)cnc1Cl`, the growth is 33.2% (inactive).

Turning to `COc1ccc(NC(=O)Cn2c(/C=C/c3cccc(OC)c3)nc3ccccc3c2=O)cc1`, the growth was 82.5% (inactive).

`CC[C@]12C=CCN3CC[C@]4(C(=C(C(=O)OC)C1)Nc1cc(OC)c([C@@H]5[C@H]6O[C@H]6[C@@]6(CC)CC(C(=O)OC)=C7Nc8cc(O)ccc8[C@@]78CCN5[C@@H]68)cc14)[C@@H]32`: the growth was 0.303% (active).

For the compound `COc1ccc2nc(NC(=O)c3ccc(N(C)C)cc3)sc2c1`, the growth was 57.8% (inactive).

With `Cc1nc(N)ncc1-c1ccc2ncnc(N3CCc4cc(F)c(Cl)cc43)c2c1`, the growth was 88.2% (inactive).

As to `N#Cc1ccc(C(=O)CSc2nc3c(c(Nc4ccc(S(N)(=O)=O)cc4)n2)CCC3)cc1`, the growth was 64.2% (inactive).

`CN(C(=O)CN1C(=O)/C(=C/c2ccco2)SC1=S)C1CCS(=O)(=O)C1` (stereo unspecified): the growth is 107% (inactive).

As for `O=C(Nc1ccc(-c2ccc3c(c2)NC(=O)/C3=C\c2ccc[nH]2)cc1)Nc1cccc(Cl)c1`, the growth is -22.3% (active).

For `COC(=O)c1c(C(=O)OC)c2c3ccccc3c3ccccc3n2c1C(=O)C(F)(F)F`, the growth is 106% (inactive).

As for `O=C(N/N=C/c1c[nH]c2ccccc12)Nc1ccc(F)c(Cl)c1`, the growth was -14.7% (active).

Take `O=C(CSc1nnc(-c2ccc(-c3nc4ccc(Cl)cc4[nH]3)cc2)o1)Nc1ccc(Br)cc1`: the growth is 18.9% (inactive).

With `Cn1cc(-c2cc(N)n3nc(-c4c[nH]c5ccc(Cl)cc45)cc3n2)c2cccnc21`, the growth is -70.2% (active).

With `COc1ccc2c(c1)C(Sc1ccc(Cl)cc1)c1c(nc(N)c(C#N)c1N)O2` (stereo unspecified), the growth was 47% (inactive).

In the case of `Cc1ccccc1NC(=O)c1cccc(NC(=O)CCl)c1`, the growth is 77.3% (inactive).

With `Oc1cncc(-c2ccc3ncnc(N4CCc5cc(F)c(Cl)cc54)c3c2)c1`, the growth is 61.4% (inactive).

On to `Nc1nnc(-c2cncc(Br)c2)c(-c2c[nH]c3ccc(Br)cc23)n1`, for which the growth is 41.4% (inactive).

With `C/C(=N/O)c1ccc(NC(=O)CSc2nnc(-c3ccc(-c4nc5ccc(Cl)cc5[nH]4)cc3)o2)cc1`, the growth is 2.42% (active).

In the case of `CCCCCCCCc1cccc(CC(=O)Nc2ccc(C)cc2C(=O)O)c1`, the growth is 45.8% [25 µM] (inactive).

For the compound `Cc1ccc(C(=O)Nc2cc(-n3cnc(F)c3)cc(C(F)(F)F)c2)cc1C#Cc1cnc2cccnn12`, the growth is 39.1% (inactive).

Regarding `CC[C@]12C=CCN3CC[C@@]4(c5ccc(OC)cc5N(C)[C@H]4[C@@](O)(C(=O)OC)[C@@H]1OC(=O)CCCC[P+](c1ccc(F)cc1)(c1ccc(F)cc1)c1ccc(F)cc1)[C@@H]32`, the growth was 16% (inactive).

For the compound `COc1ccc2c(c1)N=c1c-2cc2c(O)[nH]c(=S)n2c1=O`, the growth was 42.7% (inactive).

With `O=C(CSc1nnc(-c2ccc(-c3nc4ccccc4[nH]3)cc2)o1)Nc1ccc(Cl)cc1`, the growth was 22.9% (inactive).

In the case of `N/C(=N\c1nc2ccc([N+](=O)[O-])cc2s1)NC(=O)Nc1ccccc1Cl`, the growth is 38.6% (inactive).

Take `Fc1ccc(N2CC(Cn3c(C(F)(F)F)cc4c(Cl)ncnc43)C2)c(F)c1`: the growth was 99.5% (inactive).

With `CC1=C(C(=O)OC(C)C)C(c2ccc(O)cc2)NC(=O)N1` (stereo unspecified), the growth was 111% (inactive).

Consider `Cc1nn(-c2ccccc2)c2nc(C)n(CC(=O)N/N=C/c3ccccc3O)c(=O)c12`, for which the growth was 31% (inactive).

For the compound `O=CNc1cccc(-n2cnc3cc(-c4ccc(O)cc4)ccc32)c1`, the growth was 26.4% (inactive).
